FBW7 activator: FBW7 E3 ligase activators, primary screen, biochemical, AlphaScreen, human; F-box/WD repeat-containing protein 7 (Homo sapiens), Q969H0; normalized activity (activation), % at 26.1 µM; AID 1259310, 2017; 650,000 tested, 0.13% active; AlphaScreen FBW7–phospho-cyclin E peptide binding, activator screen; in the data active = normalized activity above about 1.9%;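 also: purified mutant Fbw7 with reduced substrate affinity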
MITF primary: MITF inhibitors, primary screen, biochemical, AlphaScreen, human; AlphaScreen MITF homodimerization, bead proximity signal; 650,000 tested, 0.91% active; AID 1259374, 2018; inhibition, % at 2.6 µM; Microphthalmia-associated transcription factor (Homo sapiens), O75030; in the data active = inhibition above about 50%;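 also: 0% = vehicle wells with protein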
TEAD-YAP block: TEAD-YAP interaction inhibition, primary screen, TEAD-YAP interaction inhibitor project, luminescence, HEK-TIYL cells. 640,000 tested, 1.4% active. inhibition, % at 9.12 µM. TEAD-Gal4/YAP UAS-luciferase luminescence; in the data active = inhibition above about 32%;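 also: 0% = median of test compound wells and 100% = reference inhibitor wells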
GPR151 ag: activators of human GPR151, primary screen, cell-based, PathHunter beta-arrestin, luminescence. PathHunter beta-arrestin GPR151 cells. activation, % at 11.2 µM. 650,000 tested, 1% active. AID 1508602, 2020; in the data active = activation above about 4.9%;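 also: 0% = median of compound wells and 100% = cells with positive control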
GPR151 confirm: GPR151 activators, triplicate retest, confirmation, cell-based, PathHunter beta-arrestin, luminescence; shares compounds with GPR151 ag; GPR151 PathHunter beta-arrestin cells, 90 min; % of EA-reagent control over plate median; activation, % at 11.2 µM; 6,700 tested, under 10 active; AID 1508609, 2020;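 active = mean percent activation across replicates above the confirmation screen cutoff of 4.91%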
GPR119 counter: GPR119 activators in beta-arrestin cells, counter-screen for GPR151 activator project, cell-based, PathHunter beta-arrestin, luminescence, triplicate; shares compounds with GPR151 ag; 90 min; 0 = compound-well median, 100 = enzyme-acceptor control; activation, % at 11.2 µM; 6,700 tested, 0.3% active; AID 1508611, 2020;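 active = mean percent activation in the counterscreen above 29.09%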;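 also: counterscreen on off-target GPR119 to flag nonselective hits from the GPR151 activator screen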
Target sequence (Q8TDV5 whole entry, looked up): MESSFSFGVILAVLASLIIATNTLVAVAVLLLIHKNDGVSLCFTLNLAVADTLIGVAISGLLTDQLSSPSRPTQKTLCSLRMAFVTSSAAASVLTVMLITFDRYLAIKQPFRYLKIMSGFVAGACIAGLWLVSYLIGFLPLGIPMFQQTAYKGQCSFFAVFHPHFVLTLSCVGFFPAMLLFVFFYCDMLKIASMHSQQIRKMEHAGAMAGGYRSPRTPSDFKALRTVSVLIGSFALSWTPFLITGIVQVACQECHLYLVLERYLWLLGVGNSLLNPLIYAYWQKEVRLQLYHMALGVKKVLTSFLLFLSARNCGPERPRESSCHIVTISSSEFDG
Active calls of the source: *; . = not tested or not shown; ! = not active in a repeat. Most compounds without a hit are left out; they make up all but 3.4% or so of the library.

SMILES	FBW7 activator	MITF primary	TEAD-YAP block	GPR151 ag	GPR151 confirm	GPR119 counter
COc1ccc(C(=O)NCC(=O)OCc2ccc([N+](=O)[O-])cc2)cc1	-0.4	3.5	-3.4	8.1*	0.1	-1.4
COc1cc(NC(=O)C(Cc2ccccc2)N2Cc3ccccc3C2=O)cc(OC)c1 (stereo not given)	0.3	-20.8	-10.3	-0.7	.	.
Cc1ccccc1N(C)S(=O)(=O)c1ccc2[nH]cc(C(=O)N3CCC(C)CC3)c(=O)c2c1	-0.1	9.7	16.8	5.1*	0.3	2.0
CC(NCc1cc(Br)ccc1OCC(N)=O)C12CC3CC(CC(C3)C1)C2 (stereo not given)	-0.1	1.5	23.6	7.6*	-0.8	-17.8
CC1=C(C(=O)OCCc2ccccc2)C(c2cccc(Cl)c2)NC(=O)N1 (stereo not given)	-0.2	-2.9	6.1	1.5	.	.
N#Cc1ccccc1OCC(=O)N=Nc1c(O)[nH]c2ccccc12	-0.2	5.0	-14.4	6.0*	-0.7	-2.8
COc1ccc(CCNc2ccnc(Nc3ccc4ncccc4c3)n2)cc1	0.0	63.0*	51.5*	5.9*	0.2	2.4
CC(=O)c1ccc(N2CCN(C(=O)C3(S(=O)(=O)c4ccc(C)cc4)CC3)CC2)cc1	0.0	-7.8	-2.8	0.4	.	.
CNC(=O)c1cc(-c2ccc(C)cc2)nc2ccccc12	0.8	11.5	-4.8	5.4*	-1.8	-13.3
O=C(c1ccc(-n2cnnn2)cc1)N1CCCc2ccccc21	-0.2	-10.1	-0.2	5.0*	0.3	-8.1
Cc1ccc(C(=O)NC(C(=O)O)C(C)C)cc1 (stereo not given)	0.1	9.0	9.3	7.8*	0.1	-3.0
CCOC(=O)c1c(NC(=O)CSc2nnc(CNC(=O)c3cccc(OC)c3)n2-c2ccc([N+](=O)[O-])cc2)sc2c1CCCC2	0.3	3.4	-5.5	4.5	.	.
O=C(Nc1ccc(F)cc1)Nc1nnc(SCc2ccccc2)s1	-0.1	9.3	6.7	5.0*	0.1	18.6
Cc1cccc(CSc2nnc(CNC(=O)c3ccccc3)o2)c1	-0.1	5.8	7.8	0.5	.	.
Fc1ccc(CSc2ccc3nnc(-c4cccnc4)n3n2)cc1	-0.5	-1.9	-15.7	5.3*	0.5	1.0
O=C(Nc1nncs1)c1cccc(I)c1	-0.3	-8.0	2.7	5.4*	1.3	5.0
CC(NC(=O)CCn1c(=O)[nH]c2ccsc2c1=O)C12CC3CC(CC(C3)C1)C2 (stereo not given)	-0.1	2.5	6.2	12.0*	0.4	13.1
COc1ccc(NC(=O)c2cc(-c3ccccc3)nc3ccccc23)c(OC)c1	0.2	-7.5	8.1	0.2	.	.
COc1cccc(NC(=O)CSc2nc3ccsc3c(=O)n2-c2ccccc2)c1	-0.1	-3.0	-2.9	-0.1	.	.
CC(=O)c1cc(C)ccc1OC(=O)c1ccc([N+](=O)[O-])cc1	-0.1	7.7	-0.6	6.4*	0.8	-8.8
COc1ccc([N+](=O)[O-])cc1NC(C)C	-0.1	-0.8	8.1	5.0*	-0.1	-2.6
CNC(=O)C1CN(Cc2ccc3c(c2)OCO3)CCN1C(=O)c1ccc(F)c(F)c1 (stereo not given)	-0.1	2.5	-2.5	7.2*	-0.2	-9.4
COc1ccc(Cc2nnc(N/N=C/c3cccs3)[nH]c2=O)cc1OC	-0.5	-8.7	3.8	-0.6	.	.
O=C(NCC1CCCN(S(=O)(=O)/C=C/c2ccccc2)C1)c1cc2ccccc2[nH]1 (stereo not given)	0.0	-14.0	3.7	-0.9	.	.
O=C(CCC(=O)Nc1ccccc1)NNC(=S)Nc1ccc(F)cc1	0.0	-13.9	-7.4	2.3	.	.
SMILES	FBW7 activator	MITF primary	TEAD-YAP block	GPR151 ag	GPR151 confirm	GPR119 counter
CCOC(=O)c1c(NC(=O)C(C)Sc2nnc(CNC(=O)c3cccs3)n2-c2ccc(F)cc2)sc2c1CCCCC2 (stereo not given)	-0.1	-8.5	-6.8	-0.7	.	.
COc1ccc(CC(=O)Nc2cc(Cl)ccc2C(=O)O)cc1	0.0	-7.3	0.0	5.6*	-0.2	-7.0
O=C(NC1CCSC1=O)C1CN(C(=O)c2ccc(F)c(F)c2)C1 (stereo not given)	0.1	-0.7	0.7	8.2*	0.1	-4.4
O=C(Cn1c(=O)[nH]c2ccsc2c1=O)NC1CCCCC1	0.8	7.3	-4.8	5.3*	-0.1	1.5
CS(=O)(=O)c1ccc2nc(NC(=O)Cc3cccc4ccccc34)sc2c1	-0.2	46.0	5.6	-0.7	.	.
CCC(C)C(NC(=O)c1ccccc1NC(=O)c1ccccc1)C(=O)N1CCOCC1 (stereo not given)	-0.1	5.9	-6.6	9.8*	-0.7	-1.9
O=C(c1cc(-c2ccco2)[nH]n1)N1CCC(COCc2ccccc2)CC1	0.1	-4.7	4.2	0.2	.	.
COC(=O)C1Sc2[nH]c(=O)sc2C(c2cccc([N+](=O)[O-])c2)C1C(=O)OC (stereo not given)	0.4	16.2	-8.6	0.3	.	.
COc1ccc(-c2nnc(SCC(=O)Nc3nnc(C)s3)n2C)cc1	-0.1	2.8	3.6	0.1	.	.
CSCCCNC(=O)CC1C(=O)NCCN1C1Cc2ccccc2C1 (stereo not given)	0.1	10.4	3.8	4.9*	-0.1	-0.2
Nc1cccc(-c2cc(C(=O)O)c3cc(Br)ccc3n2)c1	0.0	7.3	-0.9	6.7*	-0.8	-11.7
CCOC(=O)c1nc(Nc2ccc(OC(C)C)cc2)c2ccccc2n1	-0.1	7.5	4.8	8.8*	1.7	6.5
C=CCNC(=O)C(=O)NCC1OCCCN1S(=O)(=O)c1ccc(F)cc1C (stereo not given)	0.0	-0.3	-2.8	7.3*	0.4	-6.3
O=C(NCc1nc2ccccc2[nH]1)c1cccc(-c2ccccc2)n1	0.1	-3.1	8.0	7.1*	1.3	-2.8
O=C1CSC(C(=O)NC2(C(F)(F)F)Oc3ccccc3O2)N1 (stereo not given)	-0.2	-6.0	-6.9	-0.4	.	.
Cc1ccc([N+](=O)[O-])c(OCCCN2CCN(Cc3ccccc3)CC2)c1	-0.3	44.1	-5.8	0.7	.	.
O=C(Nc1nnc(-c2cccc([N+](=O)[O-])c2)s1)c1cccs1	-0.1	-2.6	4.9	8.6*	0.5	-3.0
COc1ccc(C)cc1N(CC(=O)NCCC(C)C)C(=O)c1snc(C(N)=O)c1N	-0.1	-23.2	-2.0	11.5*	1.1	5.2
CCSC1=NSC2=NC(=O)/C(=C\c3ccc([N+](=O)[O-])cc3)C(=N)N12	0.2	-4.4	-8.0	0.0	.	.
